# Measurements as given in PubChem BioAssay (NCI).
# Compounds without any hit were thinned out: in the full panel of roughly 79,000, 15% have a hit. Unmarked numbers belong to inactive results. The source made the active and inactive calls. Rule as the data show it: active = growth inhibition above about 70%; inactive = the rest.
# Assay: NCI Yeast Anticancer Drug Screen. Data for the sgs1 mgt1 strain (AID 161);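 also: 0% = growth of cultures given vehicle only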
# Conditions: S. cerevisiae sgs1 mgt1 strain, at 5.0 µM (retest, dose inferred, filed as 0.5), hits give high values
# Summary of the method: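 Mutant yeast exposed to compound; growth scored against vehicle-only wells.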
row,Structure (SMILES),growth inhibition [%]
1,CCCCCCCCCCC(NC(C)=O)(C(=O)OCC)C(=O)OCC,-3
2,Cc1nc2c(cnn2C)cc1CCc1ccccc1,5
3,CCc1cccc(C)c1NC(=O)C(=O)CC(=O)c1ccccc1Cl,-4
4,COc1nc(N)c(N=O)c(OCc2ccccc2)n1,62
5,O=C1O/C(=C2\OC(=O)c3ccccc32)c2ccccc21,4
6,Cc1ccc(O)c(C(C)(C)c2ccccc2)c1,-9
7,CCOC(=O)NN(C(=O)OCC)c1ccc(N=Nc2ccc(OC)cc2)n1C,-22
8,S=C(NCc1ccccc1)[S][Sb]([S]C(=S)NCc1ccccc1)[c]1ccccc1,-138
9,O=CCCCc1cc2c(cc1Br)CCC2,11
10,CCC(C)CNCCCCCNc1cc(OC)cc2cccnc12 (configuration not stated),38
11,CNC(=O)NC(c1cc(OC)c(OC)c(OC)c1)c1cc2c(cc1O)OCO2 (configuration not stated),-14
12,CCCCCCCSCc1nc2ccccc2c(C)[n+]1[O-],0
13,Cc1[nH]c(=O)[nH]c(=O)c1CN(C)Cc1cc(Cl)cc(Cl)c1O,0
14,O=C(N/C(=C\c1cccc([N+](=O)[O-])c1)c1nc2ccccc2s1)c1ccccc1,55
15,CC1NS(=O)(=O)N(C)C1=O (configuration not stated),5
16,Cc1csc2[n+]1C(=O)/C(=C\c1ccc([N+](=O)[O-])cc1)S2,32
17,CC(C)c1ccc2c(c1)CCC1C(C)(C(=O)O)CCCC21C (configuration not stated),16
18,COc1ncnc2nc(SC)[nH]c12,-1
19,CCN(CC)C(=O)CCCCC(=O)OC(C)C,-6
20,CC(=O)O/N=C1/CCC2C3CC=C4CC(OC(C)=O)CCC4(C)C3CCC12C (configuration not stated),8
21,Clc1ccc(CNc2ccc(Br)cc2)cc1,4
22,Cc1cnc(C#N)c(C#N)n1,2

# Same assay, conditions: S. cerevisiae sgs1 mgt1 strain, at 50.0 µM (retest, dose inferred, filed as 5.0), hits give high values
row,Structure (SMILES),growth inhibition
1,O=C(O)CCCCCCCCCCOc1ccc(Cl)cc1Cl,-3%
2,C=C(CN1CCCC1)C(=O)c1ccc(OC)cc1,55%
3,CNC(=O)OCc1c(COC(=O)NC)c(-c2ccc(OC)cc2)n2c1CCC2,68%
4,CCCCC(=S)N1CCN(c2ccccc2)CC1,9%
5,CCN(CC)C(=S)N/N=C/c1cc(OC)ccc1O,95% (active)
6,COc1ccc2c(c1)CN1C(CCC3c4ccccc4NC31)C2 (configuration not stated),30%
7,CCCCC(=O)N/N=C(\C)[C@]1(O)Cc2c(O)c3c(c(O)c2[C@@H](OC2CC(N)C(O)C(C)O2)C1)C(=O)c1c(OC)cccc1C3=O (some centres not stated),97% (active)
8,C=C1C(=O)C23OC2C1CCC(=O)C1(C)CC[C@H](OC(C)=O)C(C)(C)[C@H]1CC3O (some centres not stated),42%
9,Cc1nc(N)sc1N=Nc1ccc(Cl)cc1Cl,94% (active)
10,O=C(O)c1cc2c3ccccc3sc2c2ccccc12,3%
11,COc1ccc2c(c1)C(Br)CCC(Br)C2=O (configuration not stated),26%
12,Cc1cc(OCCl)ccc1[N+](=O)[O-],67%
13,COC(=O)c1nnc(C(=O)OC)c2c1[nH]c1ccccc12,50%
14,O=S(Nc1ccccc1Br)c1ccccc1 (configuration not stated),21%
15,Cc1c2c(c(C)c3c1OC(C)(C)CC3)OC(C)(C)CC2,8%
16,O=c1cc(CSc2ccc(Cl)cc2)occ1O,72% (active)
17,Cc1ccc2c(c1)[n+]([O-])c(N)n[n+]2[O-],43%
18,CC(=O)c1c2c(cc3c1CC1(C3)Cc3cc4c(c(C(=O)O)c3C1)CCC4)CCC2 (configuration not stated),97% (active)
19,CCCCCCCCCCC(NC(C)=O)(C(=O)OCC)C(=O)OCC,99% (active)
20,Cc1nc2c(cnn2C)cc1CCc1ccccc1,53%

row,Structure (SMILES),growth inhibition
1,CCc1cccc(C)c1NC(=O)C(=O)CC(=O)c1ccccc1Cl,0%
2,COc1nc(N)c(N=O)c(OCc2ccccc2)n1,57%
3,O=C1O/C(=C2\OC(=O)c3ccccc32)c2ccccc21,1%
4,Cc1ccc(O)c(C(C)(C)c2ccccc2)c1,43%
5,CCOC(=O)NN(C(=O)OCC)c1ccc(N=Nc2ccc(OC)cc2)n1C,87% (active)
6,S=C(NCc1ccccc1)[S][Sb]([S]C(=S)NCc1ccccc1)[c]1ccccc1,93% (active)
7,O=CCCCc1cc2c(cc1Br)CCC2,73% (active)
8,CCC(C)CNCCCCCNc1cc(OC)cc2cccnc12 (configuration not stated),87% (active)
9,CNC(=O)NC(c1cc(OC)c(OC)c(OC)c1)c1cc2c(cc1O)OCO2 (configuration not stated),5%
10,CCCCCCCSCc1nc2ccccc2c(C)[n+]1[O-],98% (active)
11,Cc1[nH]c(=O)[nH]c(=O)c1CN(C)Cc1cc(Cl)cc(Cl)c1O,95% (active)
12,O=C(N/C(=C\c1cccc([N+](=O)[O-])c1)c1nc2ccccc2s1)c1ccccc1,98% (active)
13,CC1NS(=O)(=O)N(C)C1=O (configuration not stated),3%
14,Cc1csc2[n+]1C(=O)/C(=C\c1ccc([N+](=O)[O-])cc1)S2,80% (active)
15,CC(C)c1ccc2c(c1)CCC1C(C)(C(=O)O)CCCC21C (configuration not stated),-15%
16,COc1ncnc2nc(SC)[nH]c12,-4%
17,CCN(CC)C(=O)CCCCC(=O)OC(C)C,-12%
18,CC(=O)O/N=C1/CCC2C3CC=C4CC(OC(C)=O)CCC4(C)C3CCC12C (configuration not stated),89% (active)
19,Clc1ccc(CNc2ccc(Br)cc2)cc1,94% (active)
20,Cc1cnc(C#N)c(C#N)n1,7%
